Source: PubChem BioAssay
MPTP block = permeability transition pore inhibition; AID 602449; isolated mouse mitochondria, Ca2+ swelling absorbance, 30 min; hit rate 1.4% among 360,000; inhibition, % at 10 µM;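 active means inhibition of 50% or more, scaled per plate between neutral and stimulator controls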;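 further: 0% = DMSO wells given calcium and 100% = 1 mM EGTA wells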
TIM10 inh = growth inhibitors of TIM10 yeast strain | S. cerevisiae TIM10 strain growth, BacTiter-Glo luminescence, 24 h | inhibition, % at 10 µM | hit rate 1.4% among 330,000;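 active means inhibition of 40% or more at the single tested concentration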;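 further: wild-type TIM10 isogenic control strain grown at permissive 25 °C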
tim23-1 inh = inhibits growth of tim23-1 mutant yeast; hit rate 1.3% among 330,000; inhibition, % at 20 µM; S. cerevisiae tim23-1 growth, BacTiter-Glo luminescence, 24 h; AID 463212;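 active means growth inhibition of the mutant yeast at or above 50%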;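 further: temperature-sensitive mutant grown at 25 °C; plate controls were DMSO-treated mutant yeast for no effect and medium wells lacking yeast for full effect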
tim10-1 inh = inhibits growth of tim10-1 mutant yeast; S. cerevisiae tim10-1 ts strain growth, BacTiter-Glo, 24 h; inhibition, % at 20 µM; hit rate 2.2% among 330,000;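 active means inhibition of at least 40%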;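 further: mutant grown at 25 °C; 0% = DMSO wells with yeast and 100% = wells holding no yeast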
Mdm2-MdmX inh = human Mdm2/MdmX binding inhibition; inhibition, % at 8 µM; SaOS-2 split-luciferase Mdm2/MdmX complementation, luminescence; hit rate 3% among 330,000; O15151+Q00987; AID 485346;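 active means inhibition of at least 50% at 8 µM in the primary screen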
Target sequence (O15151 whole entry, looked up): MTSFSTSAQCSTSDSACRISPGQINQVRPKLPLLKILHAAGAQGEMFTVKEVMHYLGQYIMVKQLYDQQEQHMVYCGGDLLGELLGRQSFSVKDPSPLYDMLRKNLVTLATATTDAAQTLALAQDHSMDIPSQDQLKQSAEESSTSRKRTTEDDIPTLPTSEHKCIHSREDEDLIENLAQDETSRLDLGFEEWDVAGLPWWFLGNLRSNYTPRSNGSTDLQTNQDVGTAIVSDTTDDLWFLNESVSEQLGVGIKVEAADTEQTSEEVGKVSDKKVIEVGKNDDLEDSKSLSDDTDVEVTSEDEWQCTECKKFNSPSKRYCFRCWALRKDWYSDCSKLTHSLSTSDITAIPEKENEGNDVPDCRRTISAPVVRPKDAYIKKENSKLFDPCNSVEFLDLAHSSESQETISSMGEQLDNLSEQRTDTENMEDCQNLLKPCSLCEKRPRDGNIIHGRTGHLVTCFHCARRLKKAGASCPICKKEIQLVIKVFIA
Target sequence (Q00987 whole entry, looked up): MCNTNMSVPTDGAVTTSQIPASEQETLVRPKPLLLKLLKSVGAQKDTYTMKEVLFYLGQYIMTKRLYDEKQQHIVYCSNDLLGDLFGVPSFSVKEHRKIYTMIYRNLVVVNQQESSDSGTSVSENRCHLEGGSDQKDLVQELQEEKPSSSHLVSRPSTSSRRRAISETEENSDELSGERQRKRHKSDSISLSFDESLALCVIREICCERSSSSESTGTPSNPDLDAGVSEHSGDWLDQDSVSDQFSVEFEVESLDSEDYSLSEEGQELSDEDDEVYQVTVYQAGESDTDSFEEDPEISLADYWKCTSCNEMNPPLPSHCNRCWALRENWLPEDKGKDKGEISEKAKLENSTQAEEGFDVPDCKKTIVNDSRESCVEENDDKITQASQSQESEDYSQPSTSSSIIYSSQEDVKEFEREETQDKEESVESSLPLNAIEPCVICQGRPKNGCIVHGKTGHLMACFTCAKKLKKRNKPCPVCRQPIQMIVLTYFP
TIM10 conf = TIM10 yeast growth inhibition, confirmed; inhibition, % at 10 µM; shares compounds with TIM10 inh; AID 463215; S. cerevisiae tim10 strain growth, BacTiter-Glo luminescence, 24 h; hit rate 63% among 4,600;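 active means inhibition of yeast growth at or above a set limit in either of two replicates at 10 µM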;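 further: this counterscreen used the strain with wild-type TIM10; 0% = yeast with DMSO and 100% = medium wells lacking yeast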
tim23-1 confirm = tim23-1 yeast growth inhibition, confirmed. shares compounds with tim23-1 inh. S. cerevisiae tim23-1 growth, BacTiter-Glo luminescence, 24 h. inhibition, % at 20 µM. hit rate 83% among 4,400;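 active means inhibition above about 39% in either of two replicate wells at 20 µM, limit read from the data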;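 further: temperature-sensitive tim23-1 mutant grown at 25 °C; 0% = DMSO wells with yeast and 100% = medium wells without yeast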
Mdm2 MdmX conf = human Mdm2/MdmX binding inhibition, confirmed; shares compounds with Mdm2-MdmX inh; luminescent assay; inhibition, % at 8 µM; hit rate 55% among 10,000; AID 489028; in the data active means inhibition above about 40%
MPTP counter = Rhodamine 123 counter-screen of mitochondrial pore hits. shares compounds with MPTP block. isolated mitochondria, membrane potential, Rhodamine 123 fluorescence. inhibition, % at 10 µM. hit rate 78% among 5,000. AID 624504; in the data active means inhibition above about 22%;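 further: 0% = DMSO vehicle and 100% = positive control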
MPTP abs DR = dose response confirmation of mitochondrial permeability transition pore inhibitors. shares compounds with MPTP block. isolated mitochondria swelling, absorbance. IC50, µM. hit rate 58% among 780. AID 651561; in the data active means IC50 below about 20 µM
MPTP counter DR = MPTP inhibitor counter-screen activity, dose response | shares compounds with MPTP block | isolated mitochondria counterscreen, fluorescence read-out | IC50, µM | hit rate 49% among 780 | AID 651564; in the data active means IC50 below about 80 µM
The depositor's hits bear a star; nt = no result given. The list is not random: actives were taken first. Their share in the collection is about 6.3%.

SMILES | MPTP block | TIM10 inh | tim23-1 inh | tim10-1 inh | Mdm2-MdmX inh | TIM10 conf | MPTP counter | others
O=C(NNC(=O)c1cccs1)Nc1cccc(Cl)c1 | 1 | -3 | 29 | 9 | 7 | nt | nt
COc1ccc(Nc2nc3ccccc3nc2NS(=O)(=O)c2cccs2)c(OC)c1 | 37 | -3 | 15 | 13 | 20 | nt | nt
Oc1c(Br)cc(Br)cc1/C=N/NC(=S)N[C@H]1CC2C=CC1C2 (some centres undefined) | 84* | 46* | 57* | 30 | 30 | 48* | 58* | tim23-1 confirm=68*
O=C(Nc1ccc(Cl)c(Cl)c1)O/N=C/c1ccncc1 | 104* | 43* | 8 | 29 | 11 | -24 | 78*
Oc1ccc(N=Nc2ccc3c(c2)OCCO3)c(O)c1 | 10 | 17 | 36 | 31 | -76 | nt | nt
CS(=O)(=O)Nc1ccc(-c2ccc3nccn3c2)cc1 | 1 | nt | nt | nt | nt | nt | nt
O=C(Nc1ccc(Cl)c(Cl)c1)Nc1ccccc1NS(=O)(=O)c1cccs1 | 87* | 47* | -142 | 20 | 27 | 25 | 92*
O=C(/C=C/c1c(F)cccc1Cl)N1CCc2ccccc2C1 | 0 | 12 | 59* | 20 | 11 | nt | nt | tim23-1 confirm=59*
O=C(Nc1ccc(C(O)(C(F)(F)F)C(F)(F)F)cc1)c1ccc(Cl)c([N+](=O)[O-])c1 | 83* | 59* | 30 | 38 | 55* | 2 | 67* | Mdm2 MdmX conf=28
COCCNC(=O)C1CCCN(C(=O)c2cncc(Br)c2)CC1 (centres undefined) | 1 | nt | nt | nt | nt | nt | nt
CC1(C)Cc2ccccc2-c2nnc(-c3ccc4ccccc4n3)n21 | 0 | 7 | 6 | -7 | 6 | nt | nt
CCCCc1ccc(NC(=S)NCCc2ccc(F)cc2)cc1 | 82* | 42* | 20 | 39 | 28 | 3 | 105*
Cc1ccccc1OCCCSc1nc2ccccc2[nH]1 | 68* | 28 | 68* | 14 | -29 | nt | 99* | tim23-1 confirm=64*
CCOc1cc(/C=N/NC(=O)c2nn(C)cc2Br)ccc1OCc1ccccc1 | 2 | 9 | 10 | 8 | -8 | nt | nt
CCCCOc1ccc(CSCCNC(=S)Nc2ccccc2)cc1 | 97* | 42* | 34 | 33 | -2 | 0 | 95*
N/C(=N\OC(=O)c1ccccc1[N+](=O)[O-])c1ccccn1 | 0 | 4 | 12 | 8 | 33 | nt | nt
Oc1ccc(/C=N/Nc2ccnc3cc(Cl)ccc23)c(O)c1 | 58* | 47* | 7 | 5 | 27 | 36* | 59*
Cc1ccc(N(CC(=O)Nc2ccc(F)c(Cl)c2)S(=O)(=O)c2c(C)noc2C)cc1 | 58* | 64* | 18 | 38 | 8 | 61* | 101*
COc1ccc(-c2cc(=Nc3ccc(C)cc3)c3ccccc3o2)cc1 | 63* | 55* | 48 | 37 | 44 | 47* | 12 | MPTP abs DR=>100;MPTP counter DR=14*
CCOC(=O)c1c(C)[nH]c(C(=O)N/N=C/c2ccc(Br)cc2)c1C | 99* | 50* | 39 | 26 | 46 | 46* | 76*
Cc1ccc(NC(=S)Nc2ccc(OC(F)F)c(Cl)c2)cc1F | 98* | 42* | 40 | 37 | 23 | 36* | 87*
CC(CC(=O)Nc1ccc(Cl)c([N+](=O)[O-])c1)c1ccccc1 (centres undefined) | 105* | 42* | 35 | 38 | 19 | -14 | 90*
Nc1nc2ncccc2cc1C(=O)NC1CCCCC1 | 1 | nt | nt | nt | nt | nt | nt
Cc1cc(C(=O)NCCCN2CCN(c3cc(Cl)ccc3C)CC2)n(-c2ccccc2)n1 | 14 | -1 | 6 | 20 | 10 | nt | nt
CCCCn1c(SCC(=O)Nc2cc(C)on2)nc2cc(S(N)(=O)=O)ccc21 | 0 | -3 | 9 | 9 | 0 | nt | nt
SMILES | MPTP block | TIM10 inh | tim23-1 inh | tim10-1 inh | Mdm2-MdmX inh | TIM10 conf | MPTP counter | others
CCOc1cc(/C=N/NC(=O)c2cc(-c3cccc(OC)c3)nc3ccccc23)ccc1O | 3 | 10 | 9 | 6 | -8 | nt | nt
COc1cc(OC)cc(-c2noc(-c3csc([C@@H]4C[C@H](O)[C@@H](CO)O4)n3)n2)c1 | -1 | nt | nt | nt | nt | nt | nt
N=c1n(Cc2ccccc2)c2ccccc2n1CC(O)COc1ccccc1 (centres undefined) | 1 | 15 | 2 | 16 | 38 | nt | nt
ClCc1nc2ccccc2c2ccccc12 | 64* | 41* | 47 | 34 | 52* | 38* | -6 | Mdm2 MdmX conf=26;MPTP abs DR=4.6*;MPTP counter DR=>80
O=C(c1cc2sccc2n1Cc1ccc(F)cc1)N1CCN(c2nc3ccccc3s2)CC1 | 90* | 43* | 26 | 32 | 4 | 19 | 103*
CCOc1ccc2c(c1)-c1c(ssc1=S)C(C)(C)N2C(=O)CSC1=NCCS1 | 3 | 3 | 33 | 14 | 22 | nt | nt
CN1CCN(c2cc(-c3ccc4ccccc4c3)nc3ccnn23)CC1 | 1 | nt | nt | nt | nt | nt | nt
COc1cc2nc(NC(=O)c3ccc(Cl)cc3)[nH]c(=O)c2cc1OC | -4 | 14 | -1 | 18 | 2 | nt | nt
O=C(Nc1ccc(F)cc1)C(CCc1ccccc1)N1CCN(C(=O)c2ccco2)CC1 (centres undefined) | 2 | nt | nt | nt | nt | nt | nt
N#C/C(=C\c1ccccc1Cl)C(=O)Nc1ccccn1 | 7 | 43* | 64* | 33 | -6 | 23 | nt | tim23-1 confirm=42*
CC(C)CCOc1cccc(OCC(=O)Nc2ccncc2)c1 | 107* | 56* | 37 | 17 | 30 | 50* | 101*
Cc1cc(F)ccc1C(O)c1ncc(-c2cccc(F)c2)[nH]1 (centres undefined) | -1 | nt | nt | nt | nt | nt | nt
O=C(NCC1CC1(Cl)Cl)Nc1ccc(Cl)c(Cl)c1 (centres undefined) | 62* | 48* | 80* | 38 | -8 | 45* | 95* | tim23-1 confirm=71*
S=C(NCc1cccs1)Nc1cc(Cl)cc(Cl)c1 | 90* | 47* | 42 | 39 | 61* | 56* | 78* | Mdm2 MdmX conf=19
S=C(NNc1ccnc2cc(Cl)ccc12)Nc1ccccc1Cl | 98* | 40* | 56* | 40 | 44 | -22 | 77* | tim23-1 confirm=34
O=[N+]([O-])c1ccc(O)c(/C=N/n2cnc3ccccc32)c1 | 69* | 41* | 37 | 29 | -4 | 66* | 79*
CCC(=O)N1CCCC(C(=O)NS(=O)(=O)c2cc(C)c(Cl)cc2C)CC1 (centres undefined) | 2 | nt | nt | nt | nt | nt | nt
